Where “and” joins values, the source holds several entries; their conditions need not be identical. Equal entries are not always repeated. The panel holds about 83,000 compounds, 20% with a hit somewhere; the sample as a whole holds those more often.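 Testing used 96-well plates and a 48-hour single-concentration exposure. Example: -40 means 40% of the starting cells died.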 Values without a mark were called inactive. Calls of active or inactive are those of the source. The calls were made as follows: active = growth percent below 10; inactive = the rest.
Columns and labels:
Test in all cases: NCI-60 one-dose screen, 48 h (100 = growth as untreated, 0 = no growth, -100 = all killed)
RPMI-8226 leukemia = conditions: 10 µM
OVCAR-5 ovarian = conditions: 10 µM
OVCAR-4 ovarian = conditions: 10 µM
SK-OV-3 ovarian = conditions: 10 µM
IGROV1 ovarian = conditions: 10 µM
OVCAR-3 ovarian = conditions: 10 µM
HS 578T breast = conditions: 10 µM
NCI/ADR-RES ovarian = conditions: 10 µM
T-47D breast = conditions: 10 µM
BT-549 breast = conditions: 10 µM
MDA-MB-435 melanoma = conditions: 10 µM
SW-620 colon = conditions: 10 µM
MCF7 breast = system: MCF7 breast
HCT-116 colon = conditions: 10 µM
HCC-2998 colon = conditions: 10 µM
KM12 colon = conditions: 10 µM
OVCAR-8 ovarian = conditions: 10 µM

Row | SMILES | growth (RPMI-8226 leukemia) | growth (OVCAR-5 ovarian) | growth (OVCAR-4 ovarian) | growth (SK-OV-3 ovarian) | growth (IGROV1 ovarian) | growth (OVCAR-3 ovarian) | growth (HS 578T breast) | growth (NCI/ADR-RES ovarian) | growth (T-47D breast) | growth (BT-549 breast) | growth (MDA-MB-435 melanoma) | growth (SW-620 colon) | growth (MCF7 breast; 10 µM) | growth (HCT-116 colon) | growth (HCC-2998 colon) | growth (KM12 colon) | growth (OVCAR-8 ovarian) | growth (MCF7 breast; 100 µM)
1 | Cc1cc(Cl)ccc1NC(=O)/C(Cl)=C1/Sc2ccccc2NC1=O | 69.4% | 93.5% | 89.8% | 103% | 68.7% | 95.4% | 122% | 87.6% | 50.3% | 115% | 99.7% | 113% | 70.8% | 76.7% | 119% | 96.4% |  | 
2 | S=C1SCN(CCc2ccccc2)CN1CCc1ccccc1 | 55.8% | 112% |  |  | 105% | 116% | 105% | 102% | 70.8% | 129% | 98.6% | 89.4% | 40.7% | 102% | 101% | 96.8% | 100% | 
3 | O=S(=O)(c1cc(Cl)ccc1O)c1cc(Cl)ccc1O | 51.2% | 116% | 85.3% | 78.4% | 83.5% | 78% | 65.6% | 91.9% | 67% |  | 93.4% | 86.3% | 92.9% | 77.1% | 99.5% | 98.1% | 83.7% | 
4 | COc1ccc(N)c2c1C(=O)c1ccccc1C2=O | 88.9% | 103% | 109% | 89.4% | 88.7% | 115% | 107% | 110% | 81.9% |  | 108% | 106% | 95.2% | 102% | 105% | 102% | 95.7% | 
5 | O=C(CCc1ccccc1)ON1C(=S)C(c2ccccc2)(c2ccccc2)N=C1Sc1ccccc1 |  |  |  |  |  |  |  |  |  |  |  |  |  |  |  |  |  | 1.09% (active) and 4.44% (active)
6 | Nc1nc(N)c2cc(Sc3ccc4ccccc4c3)ccc2n1 | -11.9% (active) | 50.5% |  | 62.3% | 27.8% | 38.8% | 61.7% | 43.9% | 45.8% | 67.4% | 33.8% | 18.9% | 25.2% | 15.4% | -39.4% (active) | 23.8% | 34.8% | 
7 | Cc1cc(C)c(N2C(=O)CC(Sc3ccccc3N)C2=O)c(C)c1 (centres undefined) | 66.3% | 118% | 71.4% | 71.6% | 92% | 71.1% | 81% | 75% | 87.8% | 96.2% | -20.8% (active) | 55.9% | 31.7% | 79.2% |  | 50.9% | 91.1% | 
8 | ClCCn1c(CCl)nc2ccc(Cl)cc21 | -22.2% (active) | -22.9% (active) | -18.9% (active) |  | -62.5% (active) | -89.6% (active) | -10.9% (active) | 2.35% (active) |  | -66.2% (active) | -83% (active) | -54.6% (active) | -6.55% (active) | -28.9% (active) | -2.45% (active) | -43% (active) | -33% (active) | 
9 | O=C(CNS(=O)(=O)Cc1ccccc1)NNc1ccccc1 | 62.4% | 68.6% | 42.6% | 78.7% | 65.5% | 86.8% |  | 67% | 56.6% | 82.9% | 21.9% |  | 76.5% | 55.6% | 70.5% | 15% | 58.4% | 
10 | O=C(O)c1ccccc1.[Ag] | 96.9% | 102% | 95% | 109% | 116% | 113% | 114% | 93.2% | 72.6% | 99.4% | 88.5% |  | 96.4% | 96.8% | 109% | 89.3% | 96.8% | 
11 | Clc1c(Cl)c(Cl)c2c(nnn2C2CCCO2)c1Cl (centres undefined) |  |  |  |  |  |  |  |  |  |  |  |  |  |  |  |  |  | 3.55% (active) and -84.2% (active)
12 | COc1cc2c(cc1C[N+](C)(C)CSc1ccccc1)-c1ccccc1CC2 |  |  |  |  |  |  |  |  |  |  |  |  |  |  |  |  |  | -75.8% (active) and -73.3% (active)
13 | COc1ccc2c(c1)[nH]c1c(/C=C/c3ccccc3)nccc12 | 25.2% | 74.2% | 21.4% | 65.1% | -15.7% (active) | 73.4% | 70.4% | 53.4% | 43.7% | 61.8% | 85% | 72.1% | 65.7% | 29.9% | 34.4% | 71.1% |  | 
14 | O=C(NC(=S)Nc1ccccn1)c1ccccc1 | 60.4% | 89.1% | 62.7% | 107% | 78.7% | 98% | 88.8% | 55.3% | 59.1% | 77.1% | 105% | 96.1% | 24.3% | 87.9% |  | 97% | 103% | 
15 | N#CC(=S)Nc1cccc(Cl)c1 |  |  |  |  |  |  |  |  |  |  |  |  |  |  |  |  |  | 0.126% (active) and -100% (active)
16 | C=C(C)[C@@H]1CCc2c(O)c(O)c(=O)cc(C)c2C1 |  |  |  |  |  |  |  |  |  |  |  |  |  |  |  |  |  | -84.1% (active) and -67.9% (active)
17 | O=C1C(Cl)=C(Cl)C(Cl)(Cl)C(Cl)C1(Cl)Cl (centres undefined) | 98.1% | 102% |  | 103% | 90.9% | 112% | 109% | 104% | 91.9% | 96.4% | 111% | 105% | 96.8% | 102% | 106% | 109% | 106% | 
